# Test results reported in PubChem BioAssay (EPA / NIEHS).
# Results filed as inconclusive are left out. The source made the active and inactive calls. The calls were made as follows: active = hit-call score of the fitted dose curve at least 0.9, where 1 is the maximum; inconclusive = response in the unintended direction; inactive = score below 0.9.
# What was measured:
# [1] = biological target: Peroxisome proliferator-activated receptor gamma (Homo sapiens) (UniProt P37231); assay: ATG_PPARg_TRANS: Attagene TRANS-FACTORIAL HepG2 Assay for human Peroxisome Proliferator-activated Receptor-gamma (PPARg) (AID 2283007)
# Outline: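 Twenty-four hours after chemical dosing of transiently transfected HepG2 cells, isolated RNA was converted to cDNA, reporter sequences amplified and 6-FAM-labelled, then HpaI-digested and analysed by capillary electrophoresis. Signal increase against DMSO was fitted.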
# [2] = biological target: Nuclear receptor subfamily 1 group I member 2 (Homo sapiens) (UniProt O75469); assay: ATG_PXR_TRANS: Attagene TRANS-FACTORIAL HepG2 Assay for human Pregnane X Receptor (PXR) (AID 2283008)
# Outline: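 HepG2 transfected (FuGene 6) with GAL4-UAS reporter units + PXR-Gal4 chimera; dosed 24 h. Total RNA → oligo(dT) RT → PCR → 6-FAM primer extension → HpaI cut → CE. Gain-of-signal vs DMSO.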
# [3] = biological target: human Retinoic Acid Receptor beta (RARb), RARB (gene 5915) (UniProt P10826); assay: ATG_RARb_TRANS: Attagene TRANS-FACTORIAL HepG2 Assay for human Retinoic Acid Receptor beta (AID 2283004)
# Outline: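 Induction of reporter mRNA from a chimeric RARb-Gal4 construct was measured by RT-PCR, FAM labelling, HpaI digestion and capillary electrophoresis. Measurements followed 24 h compound treatment of transiently transfected human HepG2 liver cells, with DMSO as baseline.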
# [4] = biological target: Retinoic acid receptor alpha (Homo sapiens) (UniProt P10276); assay: ATG_RARa_TRANS: Attagene TRANS-FACTORIAL HepG2 Assay for human Retinoic Acid Receptor alpha (RARa) (AID 2283005)
# Outline: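 HepG2 cells transiently transfected with multiple reporter units expressing chimeric RARα-GAL4 fusion, with GAL4-UAS-driven reporters. After 24 h compound exposure, reporter mRNA induction quantified by RT-PCR and capillary electrophoresis with fluorescent labeling; gain-of-signal fitted relative to DMSO control.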
# [5] = biological target: human Retinoic Acid Receptor gamma (RARg), RARG (gene 5916) (UniProt P13631); assay: ATG_RARg_TRANS: Attagene TRANS-FACTORIAL HepG2 Assay for human Retinoic Acid Receptor gamma (RARg) (AID 2283009)
# Outline: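 Gain-of-signal relative to DMSO is reported from fluorescent capillary electrophoresis of RT-PCR reporter products. These came from HepG2 cells expressing transfected RARg-GAL4 chimeras with UAS reporters, harvested 24 h after dosing.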
# Chain of Peroxisome proliferator-activated receptor gamma (Homo sapiens) (P37231 whole entry, looked up): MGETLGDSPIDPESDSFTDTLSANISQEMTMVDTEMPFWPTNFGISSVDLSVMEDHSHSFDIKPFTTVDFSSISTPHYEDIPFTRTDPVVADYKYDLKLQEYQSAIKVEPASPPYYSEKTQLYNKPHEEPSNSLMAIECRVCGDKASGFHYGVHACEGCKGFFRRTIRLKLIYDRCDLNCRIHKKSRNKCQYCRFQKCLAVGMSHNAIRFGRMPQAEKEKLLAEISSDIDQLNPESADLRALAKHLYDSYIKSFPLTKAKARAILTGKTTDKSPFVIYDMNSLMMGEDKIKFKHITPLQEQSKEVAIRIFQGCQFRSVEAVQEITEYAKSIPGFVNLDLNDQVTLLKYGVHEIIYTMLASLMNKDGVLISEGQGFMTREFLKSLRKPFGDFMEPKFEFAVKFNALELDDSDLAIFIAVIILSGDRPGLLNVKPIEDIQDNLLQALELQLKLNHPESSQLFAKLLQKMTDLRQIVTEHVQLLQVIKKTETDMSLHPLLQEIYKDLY
# Chain of Nuclear receptor subfamily 1 group I member 2 (Homo sapiens) (O75469 whole entry, looked up, the tested form may be a part): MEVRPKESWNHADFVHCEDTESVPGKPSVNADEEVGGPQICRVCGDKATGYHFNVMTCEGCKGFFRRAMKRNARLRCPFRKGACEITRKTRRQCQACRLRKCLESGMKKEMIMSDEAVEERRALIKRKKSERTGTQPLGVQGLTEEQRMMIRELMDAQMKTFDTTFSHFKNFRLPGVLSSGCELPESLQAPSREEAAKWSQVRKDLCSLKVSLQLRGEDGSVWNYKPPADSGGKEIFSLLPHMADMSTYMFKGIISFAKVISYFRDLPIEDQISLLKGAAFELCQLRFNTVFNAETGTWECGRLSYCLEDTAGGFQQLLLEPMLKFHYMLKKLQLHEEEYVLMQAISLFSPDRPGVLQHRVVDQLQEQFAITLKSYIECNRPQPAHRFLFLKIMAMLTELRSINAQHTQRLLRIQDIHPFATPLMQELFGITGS
# Chain of Retinoic acid receptor alpha (Homo sapiens) (P10276 whole entry, looked up, the tested form may be a part): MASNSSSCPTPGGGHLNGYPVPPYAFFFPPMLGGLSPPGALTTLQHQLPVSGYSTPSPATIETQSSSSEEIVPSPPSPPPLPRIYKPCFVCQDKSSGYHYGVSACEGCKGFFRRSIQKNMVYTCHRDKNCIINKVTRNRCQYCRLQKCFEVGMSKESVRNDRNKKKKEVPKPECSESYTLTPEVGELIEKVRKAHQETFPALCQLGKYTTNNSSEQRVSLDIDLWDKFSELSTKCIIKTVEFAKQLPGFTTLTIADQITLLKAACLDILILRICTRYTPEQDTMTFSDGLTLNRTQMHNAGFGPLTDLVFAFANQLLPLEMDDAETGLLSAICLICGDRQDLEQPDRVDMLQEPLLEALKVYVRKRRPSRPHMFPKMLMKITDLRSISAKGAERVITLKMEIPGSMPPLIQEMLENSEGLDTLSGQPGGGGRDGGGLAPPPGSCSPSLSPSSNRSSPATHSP
# Chain of human Retinoic Acid Receptor gamma (RARg), RARG (gene 5916) (P13631 whole entry, looked up, the tested form may be a part): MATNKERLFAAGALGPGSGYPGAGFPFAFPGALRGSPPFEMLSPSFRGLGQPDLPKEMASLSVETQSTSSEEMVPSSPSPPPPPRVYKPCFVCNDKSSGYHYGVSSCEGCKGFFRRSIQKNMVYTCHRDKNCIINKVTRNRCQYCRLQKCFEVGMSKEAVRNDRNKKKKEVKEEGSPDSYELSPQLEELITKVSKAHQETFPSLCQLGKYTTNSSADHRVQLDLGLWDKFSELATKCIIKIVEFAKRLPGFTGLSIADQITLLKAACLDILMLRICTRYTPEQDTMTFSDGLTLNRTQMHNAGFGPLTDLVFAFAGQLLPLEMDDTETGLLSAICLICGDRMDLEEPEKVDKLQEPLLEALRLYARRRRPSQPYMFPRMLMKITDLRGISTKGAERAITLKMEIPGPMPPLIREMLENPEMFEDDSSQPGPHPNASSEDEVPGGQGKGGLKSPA
# Chain of human Retinoic Acid Receptor beta (RARb), RARB (gene 5915) (P10826 whole entry, looked up, the tested form may be a part): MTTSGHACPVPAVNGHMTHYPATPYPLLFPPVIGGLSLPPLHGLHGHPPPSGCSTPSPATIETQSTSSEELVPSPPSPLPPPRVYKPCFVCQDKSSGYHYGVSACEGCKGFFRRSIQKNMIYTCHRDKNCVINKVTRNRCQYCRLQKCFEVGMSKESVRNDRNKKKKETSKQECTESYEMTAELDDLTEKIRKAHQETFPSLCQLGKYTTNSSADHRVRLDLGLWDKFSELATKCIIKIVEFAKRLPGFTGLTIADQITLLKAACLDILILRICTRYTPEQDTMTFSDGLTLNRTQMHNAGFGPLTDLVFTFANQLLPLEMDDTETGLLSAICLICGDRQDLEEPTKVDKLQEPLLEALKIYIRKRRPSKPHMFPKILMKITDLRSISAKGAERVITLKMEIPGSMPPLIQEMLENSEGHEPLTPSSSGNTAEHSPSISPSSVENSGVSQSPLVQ
smiles,measurement,setting,value
CCCCN(CCCC)CCCCCCN(CCCC)CCCC,outcome,[1],inactive
Nc1ccn([C@H]2CC[C@@H](CO)O2)c(=O)n1,outcome,[2],inactive
CC(=O)C1C(=O)C=C(C)OC1=O (configuration not stated),outcome,[3],inactive
same,outcome,[4],inactive
same,outcome,[5],inactive
CCC(CC)CO,outcome,[1],inactive
same,outcome,[2],inactive
